Experimental findings from PubChem BioAssay (NCI) are described below.

This is part of a sample that, as a whole, favours compounds with a hit. Of some 83,000 tested, about 20% had one in any assay.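 Assay: single dose, 48 h. Readout: percent growth (0 = no net growth; negative = cell death). Active: <10.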 Unmarked numbers belong to inactive results. Active and inactive are the calls of the source.

Common to all, as to assay: NCI-60 one-dose screen, 48 h (100 = growth as untreated, 0 = no growth, -100 = all killed)
In experiment [1] the test system is A549/ATCC NSCLC. Conditions: 10 µM unless noted.
Experiment [2] has as its system K-562 leukemia. The following applies: 10 µM unless noted.
Experiment [3] concerns RXF 393 renal. Conditions: 10 µM unless noted.
For experiment [4], the system named is SF-295 CNS. The following applies: 10 µM unless noted.
Experiment [5] concerns UACC-257 melanoma. Conditions: 10 µM unless noted.
Experiment [6] has as its system HT29 colon. Conditions: 10 µM unless noted.
Experiment [7] deals with SNB-75 CNS. Conditions: 10 µM unless noted.
In experiment [8] the test system is SK-MEL-2 melanoma. The following applies: 10 µM unless noted.
The test system of experiment [9] is ACHN renal. The following applies: 10 µM unless noted.
For experiment [10], the system named is CAKI-1 renal. The following applies: 10 µM unless noted.
Experiment [11] deals with A498 renal. The following applies: 10 µM unless noted.
Experiment [12] concerns OVCAR-5 ovarian. Conditions: 10 µM unless noted.
The subject of experiment [13] is OVCAR-4 ovarian. Conditions: 10 µM unless noted.
Experiment [14] relates to SK-OV-3 ovarian. The following applies: 10 µM unless noted.
For experiment [15], the system named is HS 578T breast. Conditions: 10 µM unless noted.
Experiment [16] concerns NCI/ADR-RES ovarian. Conditions: 10 µM unless noted.
Experiment [17] concerns T-47D breast. Conditions: 10 µM unless noted.
Experiment [18] deals with BT-549 breast. The following applies: 10 µM.
Experiment [19] relates to HL-60(TB) leukemia. Conditions: 10 µM unless noted.
In experiment [20] the test system is DU-145 prostate. Conditions: 10 µM unless noted.

As to `COc1ccc(C(=O)c2ccc([As]=O)cc2)cc1` (centres undefined), the growth in [1] is -71.8% (active); in [2], 0.914% (active); in experiment [3], -99.6% (active); in experiment [4], -97.9% (active); in experiment [5], -95.7% (active); in [6], -68.9% (active). The growth was -97% (active) in [7]; -94% (active) in experiment [8]; -91.8% (active) in experiment [9]; -98.7% (active) in experiment [10]; -100% (active) in [11]; -84.2% (active) in [12]. Further, the growth is -91.4% (active) in [13]; -99.8% (active) in experiment [14]; -1.54% (active) in [15]; -5.33% (active) in experiment [16]; -77.6% (active) in experiment [17]; -99.6% (active) in [18].
Consider `CC(=O)Oc1ccc(Cl)cc1`, for which the growth was 97.9% in experiment [1]; 94.5% in experiment [2]; 105% in experiment [3]; 112% in experiment [4]; 95.1% in [5]; 98.3% in experiment [6]. The growth in experiment [7] was 81.9%; in experiment [8] it was 106%; in experiment [9] it was 97.5%; in experiment [10], 90.5%; in [11], 82.2%; in experiment [19], 98.4%. The growth in [12] was 88.7%; in [13], 97.3%; in [14] it was 98.1%; in experiment [15], 90.3%; in experiment [16] it was 99.1%; in experiment [17], 94.2%. The growth in experiment [18] was 98.3%.
Turning to `C/C(=C\C(=O)O[C@H]1[C@@H]2[C@H](C)CC[C@H]2[C@]2(C)O[C@@]1(C1CCCCC1)C[C@H]2OC(=O)CO)c1ccccc1`, the growth in [1] was 40.8%; in experiment [20] it was 66.1%; in [2], 23.2%; in experiment [3] it was -10.1% (active); in [4], 50.5%; in experiment [5], 44.2%. For the same compound, the growth in experiment [6] was 9.35% (active); in [7], 68.3%; in experiment [8], 55.8%; in [9] it was -16.5% (active); in [10] it was -25% (active); in experiment [11], -83% (active). In addition, the growth in experiment [12] was 82.9%; in [13], 38.5%; in experiment [14] it was 59.7%; in experiment [15], -28.1% (active); in [16], 7.73% (active); in experiment [18], -6.37% (active).
In the case of `O=C(/C=C/c1ccccc1)N[C@@H](CO)Cc1cnc[nH]1`, the growth in experiment [20] was 114%; in experiment [2], 107%; in experiment [3], 118%; in experiment [4] it was 98.9%; in experiment [6] it was 105%; in experiment [7], 94.3%. Besides, the growth in [8] is 102%; in experiment [9] it was 96.4%; in [10], 100%; in [11] it was 115%; in [19], 98.8%; in experiment [12] it was 98.3%. Also, the growth was 96.8% in [13]; 113% in experiment [14]; 116% in [15]; 98% in experiment [16]; 104% in experiment [17]; 103% in [18].
With `Cc1cc([N+](=O)[O-])c(Cl)cc1NS(=O)(=O)c1ccccc1`, the growth in [20] was 104%; in [2], 71%; in [3] it was 91.9%; in experiment [4], 65.7%; in experiment [6], 82.1%; in [7], 64.1%. Moreover, the growth in experiment [8] is 55.5%; in experiment [9], 83.1%; in experiment [10], 63.7%; in [11], 67.2%; in [19], 57.3%; in experiment [12] it was 83.5%. The growth in experiment [13] was 71.4%; in experiment [14], 96%; in experiment [15] it was 72.5%; in [16] it was 78.7%; in [17] it was 59.5%; in [18] it was 62.5%.
For `NC(Cc1ccc(O)cc1)C(=O)N/N=C/c1ccc(N(CCCl)CCCl)cc1` (centres undefined), the growth was 52.3% in experiment [1]; 69.2% in experiment [20]; 41.3% in experiment [2]; 95.3% in [3]; 48.5% in experiment [4]; 93.6% in [5]. The growth in experiment [6] was 100%; in experiment [7], 70.2%; in experiment [8], 72.8%; in experiment [9], 75.1%; in experiment [10] it was 25.9%; in experiment [11], 82.3%. Moreover, the growth in experiment [19] is 8.82% (active); in [12], 115%; in [13] it was 90.6%; in [14], 90%; in experiment [15], 91.9%; in experiment [16] it was 78.4%. Moreover, the growth in experiment [17] is 79.2%; in experiment [18], 73.3%.
On to `Nc1c(Br)cc2c3c(cccc13)-c1ccccc1-2`, for which the growth in [1] is 77.2%; in experiment [20], 70%; in experiment [2], 38.3%; in experiment [3] it was 80.2%; in [4], 74.5%; in experiment [5], 88.4%. Moreover, the growth is 103% in experiment [6]; 60.9% in experiment [7]; 64.4% in experiment [8]; 75.7% in experiment [9]; 57.4% in experiment [10]; 70.5% in experiment [11]. Further, the growth in experiment [19] is 82.7%; in experiment [12], 76.8%; in experiment [13] it was 62.1%; in [14] it was 87.7%; in [15], 50%; in experiment [16] it was 83.4%. Also, the values for the growth in [17] and in experiment [18] were 38.6% and 91.8%, respectively.
With `CCC1CN1P(=O)(OCCOC)N1CC1CC` (centres undefined), the growth in experiment [1] is 101%; in experiment [20] it was 110%; in experiment [2] it was 109%; in experiment [3], 110%; in experiment [5] it was 96.7%; in [6], 104%. Moreover, the growth is 92.9% in [7]; 126% in [8]; 103% in experiment [9]; 119% in experiment [11]; 119% in experiment [19]; 103% in [12]. Also, the growth was 109% in experiment [13]; 118% in experiment [14]; 114% in experiment [15]; 115% in [16]; 104% in experiment [17]; 106% in experiment [18].
